Of roughly 7,900 targets only a part is listed; those with a hit were picked by preference. About 0.6% of all pairs of compound and target were hits. Unmarked numbers belong to inactive results.
These targets were tested with Cc1nc(Nc2ncc(C(=O)Nc3c(C)cccc3Cl)s2)cc(N2CCN(CCO)CC2)n1 [dasatinib] (assay: log2 fold change, soluble protein after heating vs DMSO (PISA); higher = thermal stabilisation; K562 cells, 10 uM, 30 min; active = over 0.2 and 3.5 SD of the protein, either way, in both replicates (recomputed)).
In short: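 For each measurement, 10 μM compound was applied for 30 min to K562 cells at 2×10^6 cells/mL. Aliquots were heated for 3 min across 48°C-58°C, pooled, and extracted in PBS with 0.5% NP-40 at 4°C; the supernatant after 21,000xg for 90 min was soluble protein. This was quantified by TMTpro 16plex LC-MS/MS with channel sums equalised, and thermal stability was reported relative to control samples from duplicates, on a log2 fold-change scale.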
UniProt O95319, sequence (O95319 whole entry, looked up): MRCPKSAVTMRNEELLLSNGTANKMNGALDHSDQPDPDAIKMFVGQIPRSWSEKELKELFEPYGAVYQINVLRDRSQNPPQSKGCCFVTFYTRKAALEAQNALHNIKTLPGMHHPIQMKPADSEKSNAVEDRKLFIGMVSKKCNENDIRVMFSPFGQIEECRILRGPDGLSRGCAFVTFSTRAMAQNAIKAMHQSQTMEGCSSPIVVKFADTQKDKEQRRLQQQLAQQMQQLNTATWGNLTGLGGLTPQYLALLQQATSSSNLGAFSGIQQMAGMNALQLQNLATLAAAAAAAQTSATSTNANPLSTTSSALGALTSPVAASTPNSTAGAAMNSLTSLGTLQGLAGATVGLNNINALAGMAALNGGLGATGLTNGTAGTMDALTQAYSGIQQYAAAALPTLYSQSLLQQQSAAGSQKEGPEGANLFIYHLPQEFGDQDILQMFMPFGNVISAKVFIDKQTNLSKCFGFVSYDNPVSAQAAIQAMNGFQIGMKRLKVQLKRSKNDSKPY
UniProt P16152, sequence (P16152 whole entry, looked up): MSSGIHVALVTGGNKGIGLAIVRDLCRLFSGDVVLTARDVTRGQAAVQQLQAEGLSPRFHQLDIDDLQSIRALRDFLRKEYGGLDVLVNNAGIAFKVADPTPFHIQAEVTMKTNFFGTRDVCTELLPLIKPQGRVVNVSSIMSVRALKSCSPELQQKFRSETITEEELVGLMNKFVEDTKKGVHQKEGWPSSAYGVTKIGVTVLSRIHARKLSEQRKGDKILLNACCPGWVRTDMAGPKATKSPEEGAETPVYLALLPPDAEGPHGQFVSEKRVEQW
UniProt Q14839, sequence (Q14839 whole entry, looked up): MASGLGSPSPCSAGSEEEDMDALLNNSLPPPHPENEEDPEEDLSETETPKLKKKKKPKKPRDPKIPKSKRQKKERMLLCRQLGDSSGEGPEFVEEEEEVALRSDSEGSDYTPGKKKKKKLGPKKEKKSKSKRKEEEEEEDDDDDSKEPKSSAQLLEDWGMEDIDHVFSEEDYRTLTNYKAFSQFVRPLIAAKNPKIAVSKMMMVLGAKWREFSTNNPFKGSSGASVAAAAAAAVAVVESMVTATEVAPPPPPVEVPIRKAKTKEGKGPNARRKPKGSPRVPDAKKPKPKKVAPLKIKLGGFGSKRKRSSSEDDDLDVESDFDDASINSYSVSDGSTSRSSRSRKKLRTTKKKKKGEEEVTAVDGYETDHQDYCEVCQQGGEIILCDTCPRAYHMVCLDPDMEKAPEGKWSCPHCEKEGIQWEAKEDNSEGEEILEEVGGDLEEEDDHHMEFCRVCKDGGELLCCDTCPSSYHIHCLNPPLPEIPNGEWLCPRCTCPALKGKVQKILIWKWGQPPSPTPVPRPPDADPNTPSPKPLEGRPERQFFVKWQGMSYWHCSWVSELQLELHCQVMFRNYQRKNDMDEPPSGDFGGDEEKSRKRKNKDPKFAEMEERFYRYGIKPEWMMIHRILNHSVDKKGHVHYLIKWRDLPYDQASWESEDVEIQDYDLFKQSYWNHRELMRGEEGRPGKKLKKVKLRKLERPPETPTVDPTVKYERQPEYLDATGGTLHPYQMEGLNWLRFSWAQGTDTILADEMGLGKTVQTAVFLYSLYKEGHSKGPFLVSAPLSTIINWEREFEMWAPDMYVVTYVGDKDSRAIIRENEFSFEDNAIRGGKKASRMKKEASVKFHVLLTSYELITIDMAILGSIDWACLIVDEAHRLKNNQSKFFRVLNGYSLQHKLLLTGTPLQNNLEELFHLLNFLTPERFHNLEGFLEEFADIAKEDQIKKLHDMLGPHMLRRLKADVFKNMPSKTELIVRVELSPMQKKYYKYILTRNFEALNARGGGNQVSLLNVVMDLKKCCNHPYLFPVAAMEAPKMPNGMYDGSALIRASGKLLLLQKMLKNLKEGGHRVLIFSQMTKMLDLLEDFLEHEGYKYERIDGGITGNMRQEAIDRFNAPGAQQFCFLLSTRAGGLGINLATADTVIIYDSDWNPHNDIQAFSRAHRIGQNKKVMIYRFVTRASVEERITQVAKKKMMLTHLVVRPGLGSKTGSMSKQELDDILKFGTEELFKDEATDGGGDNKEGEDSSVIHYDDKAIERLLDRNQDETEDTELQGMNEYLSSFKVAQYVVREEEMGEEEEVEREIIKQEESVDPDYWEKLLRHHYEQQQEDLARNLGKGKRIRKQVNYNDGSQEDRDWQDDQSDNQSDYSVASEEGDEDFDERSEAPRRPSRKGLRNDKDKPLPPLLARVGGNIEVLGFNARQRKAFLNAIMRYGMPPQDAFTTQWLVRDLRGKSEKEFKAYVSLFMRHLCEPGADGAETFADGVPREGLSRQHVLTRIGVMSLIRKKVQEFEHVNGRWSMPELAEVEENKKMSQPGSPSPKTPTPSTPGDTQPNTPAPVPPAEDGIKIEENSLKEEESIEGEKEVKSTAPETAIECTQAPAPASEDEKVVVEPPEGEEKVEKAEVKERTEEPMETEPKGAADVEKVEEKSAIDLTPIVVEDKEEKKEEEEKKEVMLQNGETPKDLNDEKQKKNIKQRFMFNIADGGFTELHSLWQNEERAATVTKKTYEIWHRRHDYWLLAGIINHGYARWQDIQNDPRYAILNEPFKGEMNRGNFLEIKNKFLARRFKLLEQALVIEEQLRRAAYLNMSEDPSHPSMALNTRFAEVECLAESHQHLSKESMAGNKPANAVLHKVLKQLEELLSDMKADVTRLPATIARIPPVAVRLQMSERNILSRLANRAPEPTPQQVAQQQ
UniProt P67870, sequence (P67870 whole entry, looked up): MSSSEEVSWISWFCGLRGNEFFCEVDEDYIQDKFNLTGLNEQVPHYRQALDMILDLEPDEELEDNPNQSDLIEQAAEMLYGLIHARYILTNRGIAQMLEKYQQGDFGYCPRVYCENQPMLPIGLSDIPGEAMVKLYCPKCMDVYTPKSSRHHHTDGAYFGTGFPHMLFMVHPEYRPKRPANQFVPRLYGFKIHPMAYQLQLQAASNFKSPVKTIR
UniProt Q00534, sequence (Q00534 whole entry, looked up): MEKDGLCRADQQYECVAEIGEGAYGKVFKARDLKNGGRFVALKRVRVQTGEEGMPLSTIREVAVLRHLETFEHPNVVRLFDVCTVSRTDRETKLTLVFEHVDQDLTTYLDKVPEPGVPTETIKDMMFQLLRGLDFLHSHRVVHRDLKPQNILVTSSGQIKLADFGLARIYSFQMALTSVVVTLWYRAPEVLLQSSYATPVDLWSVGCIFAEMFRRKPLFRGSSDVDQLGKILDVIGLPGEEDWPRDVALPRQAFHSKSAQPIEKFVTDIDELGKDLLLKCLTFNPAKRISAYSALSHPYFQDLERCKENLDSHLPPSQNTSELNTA
UniProt O75208, sequence (O75208 whole entry, looked up): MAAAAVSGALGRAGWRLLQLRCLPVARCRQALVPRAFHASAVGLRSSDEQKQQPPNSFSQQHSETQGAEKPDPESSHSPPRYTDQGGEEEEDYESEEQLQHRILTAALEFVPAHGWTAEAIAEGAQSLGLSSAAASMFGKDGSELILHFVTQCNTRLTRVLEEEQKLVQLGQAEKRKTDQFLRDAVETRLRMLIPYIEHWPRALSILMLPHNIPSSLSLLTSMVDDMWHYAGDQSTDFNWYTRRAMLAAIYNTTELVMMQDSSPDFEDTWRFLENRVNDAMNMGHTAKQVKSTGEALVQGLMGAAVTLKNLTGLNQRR
UniProt P41208, sequence (P41208 whole entry, looked up): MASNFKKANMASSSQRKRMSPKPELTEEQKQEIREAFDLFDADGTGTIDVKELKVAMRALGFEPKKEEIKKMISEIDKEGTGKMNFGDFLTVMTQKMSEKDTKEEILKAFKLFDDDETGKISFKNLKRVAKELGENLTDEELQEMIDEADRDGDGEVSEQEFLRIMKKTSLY
UniProt P33240, sequence (P33240 whole entry, looked up): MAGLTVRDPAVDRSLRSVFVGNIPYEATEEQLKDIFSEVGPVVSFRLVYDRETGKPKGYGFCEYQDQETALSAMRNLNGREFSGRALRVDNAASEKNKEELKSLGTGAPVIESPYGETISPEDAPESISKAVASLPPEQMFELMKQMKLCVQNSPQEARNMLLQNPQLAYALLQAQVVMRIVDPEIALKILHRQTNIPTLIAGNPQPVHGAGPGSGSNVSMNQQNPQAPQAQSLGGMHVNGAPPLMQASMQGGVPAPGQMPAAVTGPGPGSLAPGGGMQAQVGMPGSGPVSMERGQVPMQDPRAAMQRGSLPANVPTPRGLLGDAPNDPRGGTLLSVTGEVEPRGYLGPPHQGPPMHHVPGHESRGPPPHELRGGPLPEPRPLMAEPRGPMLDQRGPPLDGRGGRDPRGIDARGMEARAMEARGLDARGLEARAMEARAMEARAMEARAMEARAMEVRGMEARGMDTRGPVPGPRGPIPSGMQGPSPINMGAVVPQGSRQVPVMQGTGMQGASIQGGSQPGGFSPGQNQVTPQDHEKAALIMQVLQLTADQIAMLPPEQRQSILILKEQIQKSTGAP
UniProt P45973, sequence (P45973 whole entry, looked up): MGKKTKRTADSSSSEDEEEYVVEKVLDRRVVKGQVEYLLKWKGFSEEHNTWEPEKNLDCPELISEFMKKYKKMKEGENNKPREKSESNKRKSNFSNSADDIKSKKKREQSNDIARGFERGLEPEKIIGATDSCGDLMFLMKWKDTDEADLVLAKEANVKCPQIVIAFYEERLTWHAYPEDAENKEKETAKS
UniProt Q5T6V5, sequence (Q5T6V5 whole entry, looked up): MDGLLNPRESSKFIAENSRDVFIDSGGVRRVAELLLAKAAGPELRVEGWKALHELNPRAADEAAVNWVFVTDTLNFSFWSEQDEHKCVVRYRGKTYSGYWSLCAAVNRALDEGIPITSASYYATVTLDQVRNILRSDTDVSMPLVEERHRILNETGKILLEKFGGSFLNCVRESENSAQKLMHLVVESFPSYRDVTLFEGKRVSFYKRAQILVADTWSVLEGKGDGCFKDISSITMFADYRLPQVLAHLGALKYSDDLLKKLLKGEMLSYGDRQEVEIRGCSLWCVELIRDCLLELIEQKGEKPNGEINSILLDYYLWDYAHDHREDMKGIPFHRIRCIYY
UniProt Q5JTJ3, sequence (Q5JTJ3 whole entry, looked up): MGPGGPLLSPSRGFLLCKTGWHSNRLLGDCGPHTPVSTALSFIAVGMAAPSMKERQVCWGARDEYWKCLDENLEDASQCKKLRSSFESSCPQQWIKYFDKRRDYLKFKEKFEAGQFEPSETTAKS
C9orf64 (UniProt Q5T6V5) showed a log2 fold change of -0.197. CELF2 isoform 3 (UniProt O95319) was tested, and the log2 fold change was -0.005. CAMSAP1 isoform 3 (UniProt Q5T5Y3) showed a log2 fold change of -0.144. For CNOT4 isoform 6 (UniProt O95628), the log2 fold change was -0.034. CSTF2 (UniProt P33240) gave a log2 fold change of 0.007. CBX5 (UniProt P45973) gave a log2 fold change of -0.069. In the case of CHD3 isoform 3 (UniProt Q12873), the log2 fold change is reported as -0.086. CCDC9 (UniProt Q9Y3X0) showed a log2 fold change of 0.072. With CHERP (UniProt Q8IWX8) the log2 fold change was -0.086. Target COQ9 (UniProt O75208) has a log2 fold change of -0.147. For CPQ (UniProt Q9Y646), the log2 fold change was 0.069. In the case of CD81 (UniProt P60033), the log2 fold change is reported as 0.079. For CDK6 (UniProt Q00534), the log2 fold change was -0.01. For CHMP4C (UniProt Q96CF2), the log2 fold change was -0.027. In the case of CHAC2 (UniProt Q8WUX2), the log2 fold change is reported as 0.012. In the case of CSNK2B (UniProt P67870), the log2 fold change is reported as 0.015. For CBR1 (UniProt P16152), the log2 fold change was -0.02. In the case of CRKL (UniProt P46109), the log2 fold change is reported as -2.17 (active). In the case of CHD4 isoform 2 (UniProt Q14839), the log2 fold change is reported as -0.059. For COA6 isoform 2 (UniProt Q5JTJ3), the log2 fold change was -0.017. CNDP2 (UniProt Q96KP4) gave a log2 fold change of -0.031. CETN2 (UniProt P41208) gave a log2 fold change of 0.081.
